Screening results as filed in PubChem.
This is a sample that favours compounds with a hit; in the whole collection about 4.1% have one here.
BoNT A protease: BoNT/A light chain protease inhibitors, primary screen, biochemical, flow cytometry, MLPCN library; Botulinum neurotoxin type A light chain protease (Clostridium botulinum A str. ATCC 3502); multiplex microsphere protease substrate cleavage; inhibition, % at 10 µM; 360,000 tested, 0.17% active; AID 588499, 2011; note: plate controls were buffer without enzyme for full effect and enzyme alone for no effect
MazEF act: activators of E. coli MazEF toxin-antitoxin RNase, primary screen, biochemical, fluorescence, uHTS. FAM/BHQ RNA-DNA oligo cleavage fluorescence, 5 h. AID 504720, 2011. Endoribonuclease toxin MazF (Escherichia coli (strain K12)), P0AE70. activation, % at 20 µM. 350,000 tested, 0.32% active; in the data active = activation above about 50%
Target sequence (P0AE70 whole entry, looked up): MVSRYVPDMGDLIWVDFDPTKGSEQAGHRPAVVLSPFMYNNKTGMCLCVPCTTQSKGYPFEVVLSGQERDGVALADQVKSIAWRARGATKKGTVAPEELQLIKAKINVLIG
Bead autofluor: flagged as autofluorescent in microsphere protease counterscreen; compound autofluorescence counterscreen, microsphere flow cytometry; active compounds read high; fluorescence intensity (concentration not given with the values); 360,000 tested, 3.1% active; AID 624483; in the data active = fluorescence intensity above about 16000; inconclusive = no clear call, values can overlap the other calls
Anthrax LF prot: Bacillus anthracis LF protease inhibitors, primary screen, biochemical, multiplex microsphere, MLPCN library | multiplex microsphere protease cleavage assay | inhibition, % at 10 µM | 360,000 tested, 0.12% active | AID 588501, 2011; note: plate controls were buffer without enzyme for full effect and enzyme alone for no effect
BoNT-F LC inh: BoNT/F light chain protease inhibitors, primary screen, biochemical, flow cytometry, MLPCN library. AID 588497, 2011. inhibition, % at 10 µM. 360,000 tested, 0.22% active. Multiplex microsphere protease cleavage assay; in the data active = inhibition above about 35%, passing the limit was not always enough; inconclusive = no clear call, values can overlap the other calls; note: plate controls were buffer without enzyme for full effect and enzyme alone for no effect
VHR inh abs: VHR1 phosphatase inhibitors, primary screen, biochemical, absorbance, uHTS. Dual specificity protein phosphatase 3 (Homo sapiens), P51452. recombinant VHR phosphatase, pNPP absorbance. inhibition, % at 13.3 µM. 290,000 tested, 0.52% active; in the data active = inhibition above about 50%
Target sequence (P51452 whole entry, looked up): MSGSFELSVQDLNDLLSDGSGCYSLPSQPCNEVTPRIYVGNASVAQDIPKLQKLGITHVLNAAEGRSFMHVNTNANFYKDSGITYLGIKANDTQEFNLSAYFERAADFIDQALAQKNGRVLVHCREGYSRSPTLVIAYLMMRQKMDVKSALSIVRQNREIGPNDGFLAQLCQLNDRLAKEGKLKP
Numbers without * were called inactive; ? = inconclusive; / = no result given. Cut-off read from the data, not from the text of the source, unless noted: active = inhibition above about 30%; inconclusive = no clear call, values can overlap the other calls; inactive = below that.

SMILES	BoNT A protease	MazEF act	Bead autofluor	Anthrax LF prot	BoNT-F LC inh	VHR inh abs
COC(=O)c1c(NC(=O)CC2SC(N)=NC2=O)sc2c1CCC(C(C)(C)C)C2 (configuration not stated)	1	-37	2004	-2	4	6
O=C(O)c1cccc(Nc2nc(N3CCOCC3)nc(N3CCOCC3)n2)c1	-6	-1	22856*	0	-9	6
COC(=O)CN1C(=O)C2(OCCCO2)c2ccccc21	0	5	11925	2	-2	17
N#CCSc1nc2cc(C(=O)N3CCC(C(N)=O)CC3)ccc2c2nc3ccccc3n12	2	-13	20618*	0	1	15
O=C(N/N=C/c1cccc([N+](=O)[O-])c1)c1ccc(Br)cc1	-1	0	4700	-1	-5	57*
CCCc1c(C(=O)N/N=C/c2ccoc2)nnn1-c1nonc1N	0	-4	2855	2	-5	/
O=C(NCc1ccc(F)cc1)N1CCN(S(=O)(=O)c2ccccc2F)CC1	-1	6	3663	6	2	26
CCCn1nnnc1NCc1ccc(N2CCCC2)cc1	10	10	17311*	-3	-13	0
CCCCc1ccc(S(=O)(=O)NC(=O)C2(C)CCN2C(=O)C/C=C/c2ccccc2)cc1 (configuration not stated)	0	/	3062	-9	-12	/
O=C(c1ccncc1)c1ccc(N2CCN(C3CC(=O)N(Cc4cccs4)C3=O)CC2)cc1 (configuration not stated)	-2	-5	5581	-1	-12	15
C(=C\c1ccccc1)/CN1CCN(C(c2ccnc3ccccc23)c2nnnn2C2CCCC2)CC1 (configuration not stated)	0	/	4785	3	10	/
CCC(=O)Oc1ccc(-c2nc(-c3cccnc3)no2)cc1	-3	-8	20402*	4	-4	-4
O=C(Nc1nc2ccccc2s1)c1cccc(S(=O)(=O)N2CCc3ccccc32)c1	-1	-9	5120	-6	-7	15
CCOC(=O)c1c(C)n(CC(COC(C)=O)OC(C)=O)c2ccc(OC(C)=O)cc12 (configuration not stated)	0	4	16360*	-2	-8	-4
O=C(O)/C=C/C(=O)c1ccc2c(c1)CCc1ccccc1-2	0	-21	3741	0	3	/
CCOC(=O)c1c(C)[nH]c(C(=O)OCC(=O)N(CC(C)C)C2CCS(=O)(=O)C2)c1C (configuration not stated)	5	-2	5898	2	12	/
COc1ccc(Cl)cc1N/C(N)=N/c1nc(C)cc(=O)[nH]1	-1	2	5041	-4	-15	11
Cc1ccc2cc(NC(=O)c3ccccc3C)ccc2n1	-1	3	3970	1	-1	0
CCOc1ccccc1C1C(C#N)=C(N)N(N(C)C)C2=C1C(=O)CCC2 (configuration not stated)	0	5	3599	-10	18	-22
CCOc1ccc(C(=O)OCC(=O)Nc2nc(OC)cc(OC)n2)cc1OCC	?	5	23423*	-2	-2	20
N#CCc1ccc(NS(=O)(=O)c2cccs2)cc1	-1	4	16560*	-2	-3	0
CCOC(=O)c1cc(NC(=O)c2ccoc2C)cc(C(=O)OCC)c1	?	-2	23038*	-3	0	-16
N=c1c(S(=O)(=O)c2ccc(Cl)cc2)cc2c(=O)n3ccccc3nc2n1Cc1cccnc1	1	81*	4951	-2	4	-17
c1ccc(CCNc2cc(-c3ccc4ccccc4c3)nc3ccnn23)nc1	0	/	2911	-3	-9	/
O=C(NC1CCCCC1)C1CCCN(c2nnnn2-c2ccccc2)C1 (configuration not stated)	?	1	17148*	-3	-6	-5
SMILES	BoNT A protease	MazEF act	Bead autofluor	Anthrax LF prot	BoNT-F LC inh	VHR inh abs
O/N=C(\c1ccc(Cl)cc1Cl)c1ncc(C(F)(F)F)cc1Cl	0	-9	3038	-2	1	-16
COc1ccc(C(=O)N2CCC(n3nccc3NC(=O)C3CCOC3)CC2)cc1 (configuration not stated)	1	5	6052	0	0	19
COc1cccc(NS(=O)(=O)c2ccc(-n3cccn3)cc2)c1	-1	-2	5450	-4	0	44
O=C(c1cc(-c2ccc(Cl)c(Cl)c2)on1)N1CCCCC1	0	-1	11151	-7	0	2
O=C(NC1CCCCCC1)c1cc(S(=O)(=O)N2CCC3(CC2)OCCO3)ccc1F	-1	9	7724	-2	-1	8
Cc1ccc2c(c1)c1c3n2CCCN(Cc2ccccc2)C3CCC1 (configuration not stated)	?	-10	16950*	-3	-11	15
CCOC(=O)c1[nH]c2cc3c(cc2c1CCCN1C(=O)c2ccccc2C1=O)OCCO3	?	-10	19746*	2	2	40
CC(C)(C)NC(=O)C(c1ccccc1F)N(Cc1ccco1)C(=O)c1csnn1 (configuration not stated)	-1	4	16964*	-1	1	24
COc1cccc(-c2cc(C(=O)Nc3cc(C)on3)no2)c1	0	-14	22051*	0	2	11
CC(=O)c1ccc(NC(=O)C(C)O/N=C(\N)c2ccccc2)cc1 (configuration not stated)	-8	-2	?	2	-19	/
COc1cccc(S(=O)(=O)Nc2ccc3sc(C)nc3c2)c1	0	7	16651*	-3	-3	10
CC(C)C(=O)Nc1cccc(-c2cnc3ccccc3n2)c1	2	-3	20196*	-1	0	-8
Cc1ccc(S(=O)(=O)N(C)c2ccc(C(=O)N3CCN(Cc4ccc5c(c4)OCO5)CC3)cc2)cc1	0	4	7589	-4	3	16
Cc1ccc(OCC(=O)N2CCCCC2)c(Br)c1	-4	2	17161*	-2	-2	-22
C=CCn1c(O)c(C(C)=NCc2ccco2)c(=O)[nH]c1=O	0	2	21930*	0	0	2
O=C1CC(c2ccccc2)CN1C(=O)c1cccnc1 (configuration not stated)	0	6	4483	-3	1	17
CC(=O)Nc1nc(SCc2ccc(Cl)cc2Cl)n[nH]1	?	2	19910*	-8	3	30
CC1CCN(C(=O)COC(=O)c2ccc(Cl)nc2)CC1	3	0	5274	0	1	/
